Bioassay records as filed in PubChem BioAssay.
Shiga inhibitor = blocks Shiga toxin action in Vero cells; Vero cells, Shiga toxin protein synthesis inhibition reporter; inhibition, % at 38.7 µM; 9.2% of 290,000 active; in the data active means inhibition mostly above about 28%, no sharp cut-off; inactive means mostly below about 43%; further: 0% is about no effect
SARS PLP yeast = blocks SARS-CoV papain-like protease in a yeast assay. 0.19% of 330,000 active. S. cerevisiae expressing SARS-CoV PLpro, growth rescue. Potency, µM (titrated, usually from 32.9 µM), inactives show at the highest dose activity, positive = growth rescue, hits mostly activators; further: potency means the concentration at half of the fitted maximal effect; 0% is about no effect; nearly all actives have a fitted effect of over 55% in size
Pf growth 48h = inhibits P. falciparum growth in the first generation, 48 h | P. falciparum luciferase growth in erythrocytes, 48 h | Potency, µM (series often up to 28.7 µM), inactives show at the highest dose activity change, negative = inhibition, most hits filed as inhibitors | 5.9% of 310,000 active | AID 504832; active means well fitted inhibition curve with a large enough effect; inconclusive means small, poorly fitted or top-dose-only effect, or another doubt; inactive means no such curve, though single readings can be large or run the other way; further: potency means the concentration at half of the fitted maximal effect; on the % scale 0 is the no-effect control and ±100 the full control effect
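A one-generation exposure of luciferase-tagged malaria parasites in RPMI 1640/Albumax erythrocyte culture, 37 C and 5% CO2. Inhibition is inferred from decreased luminescence after adding detection reagent.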
Cycloheximide cs = counter-screen for Shiga toxin inhibitors: cycloheximide protein synthesis inhibition; cell reporter, cycloheximide protein synthesis inhibition counterscreen; max response, %; 12% of 300,000 active; AID 2314; in the data active means max response mostly above about 13%, no sharp cut-off; inactive means mostly below about 14%; further: read at 38.3 µM for the half of the compounds with a filed dose; 0% is about no effect
NS1 inh = inhibitors of influenza NS1 protein function. Potency, µM (series often up to 46.1 µM), for the others: at the top dose activity, positive = more growth. 0.4% of 270,000 active. AID 2326; further: potency means the concentration at half of the fitted maximal effect; actives are rising curves; nearly all actives have a fitted effect of over 50% in size
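S. cerevisiae expressing influenza A NS1, grown in glucose, washed, then diluted 1:100 into pH 6.0 -URA galactose medium with 23 nl compound. Growth recovery read as OD600; NS1-free strain serves as control.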
Pf growth 96h = inhibits malaria parasite growth, 96 h | Potency, µM (highest dose often 28.7 µM), for the others: top-dose activity change, negative = inhibition, hits mostly inhibitors | 6.9% of 320,000 active | AID 504834 | P. falciparum luciferase reporter growth, 96 h; active means well fitted inhibition curve with a large enough effect; inconclusive means small, poorly fitted or top-dose-only effect, or another doubt; inactive means no such curve, though single readings can be large or run the other way; further: potency means the concentration at half of the fitted maximal effect; on the % scale 0 is the no-effect control and ±100 the full control effect
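Infected RBCs, 2% Hct / 0.05% parasitemia final; luciferase-reporter P. falciparum; cpd 96 h, 37 C, 5% CO2; luciferase detection reagent; luminescence.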
* hit, by the source's call; i = inactive; ? = inconclusive; · = not tested or not shown; [ ] = remark or other dose. Compounds with a hit are over-represented: about 21% of the library has one in this group of screens. Unless noted, the call rests on the fitted dose curve.

SMILES | Shiga inhibitor | SARS PLP yeast | Pf growth 48h | Cycloheximide cs | NS1 inh | Pf growth 96h
N#CCC(=O)N/N=C/c1cn(Cc2ccc(Cl)c(Cl)c2)c2ccccc12 | -18.0 | 0.8% | ? | 1.4 | 6.0% | ?
O=C(NCCOc1ccccc1)c1ccccc1SCC(=O)N1CCCC1 | · | -1.4% | -23.8% | · | · | ?
CS(=O)(=O)c1cnc(-c2ccccc2)nc1Sc1ccc(F)cc1 | 23.6 | -0.2% | · | 13.3 | 10.6% | -10.8%
S=C(Nc1ccccc1)N1CCCCCC1 | -5.7 | 17.3% | 36.7% | 9.9 | 3.5% | 32.5%
CCCC(=O)Nc1ccc(NC(=O)c2ccccc2)nc1 | 39.6* | 1.0% | 189.6% | 20.8* | -3.4% | 57.2%
Nn1c(Cc2cccc3ccccc23)nnc1SCCOc1ccc(F)cc1 | -4.7 | -6.4% | 6.6% | -1.2 | -12.0% | -8.2%
O=C(N/N=C/c1cccc(OCC(=O)N2CCCC2)c1)C(=O)Nc1ccccc1F | 17.1 | 8.0% | 8.5% | -1.6 | -0.1% | -1.9%
FC(F)(F)c1cccc(NC(=S)NNC(=S)Nc2cccc(C(F)(F)F)c2)c1 | 21.9 | -6.7% | ? | 10.1 | -61.5% | ?
N/C(=N\OC(=O)/C=C/c1ccccc1Cl)c1ccncc1 | 137.4* | -6.5% | 327.8% | 66.5* | · | -8.3%
CC(C)(C)c1csc(NNC(=O)c2ccc(Br)cc2)n1 | 93.9* | -22.7% | 2.94µM* | 39.9* | · | ?
CCOC(=O)c1sc(NC(=O)Cc2c(F)cccc2Cl)nc1C | 75.0* | 0.5% | ? | 29.6* | · | 3.4%
CCCOc1ccc(CNC(=O)c2ccc3c(c2)N(CC)CCS3)cc1 | -1.7 | 1.8% | 5.3% | -0.6 | -0.1% | 10.4%
CC(C)c1ccc2[nH]c(O)c(N=NC(=O)c3ccc(CSc4nncn4C)cc3)c2c1 | -11.5 | 2.9% | -16.7% | -3.1 | 12.7% | 5.22µM*
COc1cc(S(=O)(=O)N(Cc2cccs2)CC2CCCO2)ccc1-n1cnnn1 (configuration not stated) | 5.0 | -4.1% | -18.3% | -2.5 | -14.2% | 4.15µM*
N=c1c(C(=O)NCCN2CCOCC2)cc2c(=O)n3ccccc3nc2n1CCc1ccccc1 | 13.4 | -3.5% | 3.29µM* | 8.5 | -1.9% | 3.29µM*
O=C1CS/C(=N/N=C/c2cccs2)N1 | 28.3 | -1.0% | 11.5% | 11.0 | · | 14.8%
O=C(N/N=C/C=C\c1ccccc1[N+](=O)[O-])c1ccco1 | -2.4 | -1.2% | ? | 11.6 | · | ?
C=CCSc1nc(NC)c2sccc2n1 | -5.2 | -31.1% | ? | 23.6 | -163.9% | ?
CN1CCN(CC(O)(c2ccc(Cl)cc2)c2ccc(Cl)cc2)CC1 | -16.5 | 2.3% | 9.28µM* | -9.7 | · | 14.7µM*
CCCCn1c2ccc(F)cc2c2nnc(SCCN3CCOCC3)nc21 | -5.6 | -1.1% | ? | -1.3 | 1.2% | 2.62µM*
COc1ccc2oc(=O)c(C(=O)N3CCc4ccccc43)cc2c1 | -14.2 | -1.7% | 8.5% | -1.1 | -3.1% | 7.7%
CC(C)CC(NC(=O)C1CCCCC1)C(=O)N1CCN(c2ccccn2)CC1 (configuration not stated) | -1.7 | 3.6% | · | -0.9 | -2.5% | 11.7%
CCN(CC)CCNC(=O)c1cc2cc3ccc(OC)cc3nc2o1 | -6.5 | -0.5% | -0.6%[0.00184 µM] | -3.6 | 1.8% | 1.0%
COc1cccc(N(C(=O)CNC(=O)c2ccco2)C(C(=O)NC2CCCCC2)c2ccncc2)c1 (configuration not stated) | -2.1 | -12.5% | -5.1% | 0.5 | -8.2% | 9.28µM*
COc1ccc(NC(=O)N2CCCC(c3nc(-c4ccc(OC)cc4)no3)C2)cc1 (configuration not stated) | 54.9 | -2.1% | 43.9% | 40.2* | -12.7% | 18.8%
SMILES | Shiga inhibitor | SARS PLP yeast | Pf growth 48h | Cycloheximide cs | NS1 inh | Pf growth 96h
COc1cc2c(cc1NC(=O)CN(C)Cc1ccc(OC)c(OC)c1)oc1ccccc12 | 12.1 | -21.6% | 9.28µM* | 0.2 | -19.0% | 7.38µM*
O=C(N/N=C\c1ccccn1)c1ccccc1O | 120.2* | -5.8% | ? | 32.7* | · | 52.4%
COc1ccc(C2=CC(=O)C[C@H](c3ccc4c(c3)OCO4)C2)cc1 | · | -0.3% | -16.0% | · | · | -4.7%
NC(=O)Cn1c(S(=O)(=O)Cc2ccccc2)nc2ccccc21 | · | · | · | · | 1.0% | ·
O=C(Nc1ccc(Cl)cc1C(=O)N1CCCC1)c1cccc([N+](=O)[O-])c1 | 44.7 | 0.5% | 48.8%[5.75 µM] | -1.1 | 2.8% | 42.5%
O=C(CC1CCCCC1)N1CCCC(c2nc(-c3ccc(S(=O)(=O)N4CCCC4)cc3)no2)C1 (configuration not stated) | -6.3 | -10.8% | · | -6.3 | 21.0% | ?
CC(C)(C)n1nc(-c2ccc(F)cc2)c2c(N)ncnc21 | -9.0 | -25.8% | 11.7µM* | -4.1 | 14.7% | 14.7µM*
Cc1ccsc1C(=O)OCC(=O)N1CCN(C(=O)c2ccco2)CC1 | 26.3* | 0.4% | 17.9% | 33.4 | · | 7.8%
Cc1cc(S(=O)(=O)Nc2nc(CN3CCOCC3)nc3sc4c(c23)CCCC4)ccc1F | -7.9 | -13.2% | · | -3.2 | 0.9% | ?
COc1ccccc1Oc1ccc(N/C=C/C(=O)c2ccc(C)o2)cc1 | 135.5* | 0.2% | -7.3%[5.75 µM] | 24.8* | · | 14.6%
COc1ccc(Cl)cc1C(=O)NNC1CC(=O)N(Cc2ccc(Cl)cc2)C1=O (configuration not stated) | 7.9 | -4.8% | -4.0% | -1.1 | 4.3% | 1.5%
Cc1sc2nc(-c3cccnc3)nc(Cl)c2c1-c1ccccc1 | 7.3 | -16.7% | 8.28µM* | 11.3 | -29.2% | ?
CCCCC[C@@H](O)c1cc2ccccc2c(=O)o1 | · | -4.9% | · | · | · | ·
CCCN1C2CCCC1CC(NC(=O)c1ccc(OC)cc1)C2 (configuration not stated) | · | 1.4% | 12.0% | 1.0 | 2.8% | 19.9%
CNC(=O)C1(C(F)(F)F)CC(CCCO)CCCO1 (configuration not stated) | -7.5 | · | · | 6.1 | · | ·
CCCNC(=O)c1ccccc1NC(=O)c1ccccc1SC | 11.4 | -1.3% | -16.7% | 6.5 | -6.8% | 37.1%
CCCC[C@]12Cc3c(ccc4ccccc34)C(O1)C1=C(O2)C(=O)c2ccccc2C1=O | i | -5.2%[6.58 µM] | 1.51µM* | 6.6 | ? | 35.9%[5.75 µM]
Cc1c(O)c2c(=O)n(-c3ccccc3)c(-c3ccccc3)cc2oc1=O | -8.3 | 3.7% | -8.9% | -2.0 | 4.9% | ?
